Source: the supplement of paper PMC10933113
Counter-ions that a name gives are not always drawn. ± gives the uncertainty stated by the source.

Tested on: THP-1
Test: CD54 surface expression induction over DMSO control (% over DMSO); higher = stronger dendritic cell activation
Settings: exposure time: 24 h
Method: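 hCLAT-like CD54 and CD86 surface expression on THP1 cells after 24 h exposure at a single concentration (highest non-cytotoxic concentration, or 100-200 µM if not cytotoxic). Flow cytometry (iQue) was run on 5,000 live cells.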

Row | SMILES | CD54 surface expression induction
1 | Nc1ccc(Cl)cc1N [4-Chloro-1,2-diaminobenzene*] (200 µM) | 233 ± 36
2 | COP(=S)(OC)Oc1nc(Cl)c(Cl)cc1Cl [Chlorpyrifos-methyl] (200 µM) | 20.5 ± 8.1
3 | O=[N+]([O-])c1cc([N+](=O)[O-])c2ccccc2c1 [1,3-Dinitronaphthalene] (200 µM) | 3.83 ± 2.5
4 | c1cc(OCC2CO2)ccc1Cc1ccc(OCC2CO2)cc1 (centres undefined) [Bis[4-(glycidyloxy)phenyl]methane] (100 µM) | 6.35 ± 4.5
5 | CC(C)OC(=S)S [Proxan-sodium] (10 µM) | -6.19 ± 3
6 | Nc1ccc(N)cc1 [1,4-Benzenediamine] (10 µM) | 30.8
7 | Cl/C=C\C[N+]12CN3CN(CN(C3)C1)C2 [Chloroallyl methenamine chloride] (10 µM) | 3.14 ± 2.9
8 | CCCOC/C(=N\c1ccc(Cl)cc1C(F)(F)F)n1ccnc1 [Triflumizole] (10 µM) | -3.38 ± 6.6
9 | O=[N+]([O-])c1cc(C(F)(F)F)c(Cl)c([N+](=O)[O-])c1Cl [2,4-Dichloro-1,3-dinitro-5-(trifluoromethyl)benzene] (10 µM) | 4.56 ± 5.6
10 | CCS(=O)(=O)CCSP(=O)(OC)OC [Demeton-S-methylsulphon] (10 µM) | -8.94 ± 5.5
11 | CCOC(=O)NC(=S)Nc1ccccc1NC(=S)NC(=O)OCC [Thiophanate] (100 µM) | 18.5 ± 4.7
12 | O=C(O)c1ccccc1C(=O)Nc1cccc2ccccc12 [Naptalam*] (200 µM) | 183 ± 32
13 | CN(C)S(=O)(=O)N(SC(F)(Cl)Cl)c1ccccc1 [Dichlofluanid] (10 µM) | 35.6 ± 3.1
14 | CCOP(=S)(OCC)SC(CCl)N1C(=O)c2ccccc2C1=O (centres undefined) [Dialifor] (100 µM) | -4.61 ± 27
15 | CC(C)=CC1C(C(=O)OCc2coc(Cc3ccccc3)c2)C1(C)C (centres undefined) [Resmethrin] (200 µM) | 19.8 ± 10
16 | CN1C[C@H](C(=O)N[C@]2(C)O[C@@]3(O)[C@@H]4CCCN4C(=O)[C@H](Cc4ccccc4)N3C2=O)C=C2c3cccc4[nH]cc(c34)C[C@H]21 [Ergotamine D-tartrate*] (79 µM) | 228 ± 28
17 | Nc1ccc2ccccc2c1 [2-Naphthylamine] (100 µM) | 10.3 ± 0.75
18 | c1ccc(Nc2ccc(Nc3ccccc3)cc2)cc1 [N,N'-Diphenyl-p-phenylenediamine] (200 µM) | -11.2 ± 11
19 | CCCCNC(=O)OCC#CI [Carbamic acid, butyl-, 3-iodo-2-propynyl ester] (10 µM) | -5.33 ± 4.1
20 | C=CC(=O)OCC(COC(=O)C=C)(COC(=O)C=C)COC(=O)C=C [Pentaerythritol tetraacrylate] (10 µM) | 1.03 ± 1.9

Row | SMILES | CD54 surface expression induction
21 | CC(C)Nc1ccc(Nc2ccccc2)cc1 [N-Isopropyl-N'-phenyl-p-phenylenediamine] (10 µM) | 46.7 ± 2.8
22 | CCc1cccc(CC)c1N(COC)C(=O)CCl [Alachlor] (100 µM) | 26.5 ± 9.3
23 | Nc1ccc(-c2ccccc2)cc1 [4-Biphenylamine hydrochloride] (100 µM) | -0.07 ± 4.1
24 | CCC(C)(CC)c1cc(NC(=O)c2c(OC)cccc2OC)on1 [Isoxaben] (200 µM) | -4.09 ± 5.1
25 | ClC1=C(Cl)C(Cl)(Cl)C(Cl)=C1Cl [Hexachlorocyclopentadiene] (200 µM) | 47.8 ± 5.2
26 | CCOP(=S)(OCC)Oc1cnc2ccccc2n1 [Quinalphos] (200 µM) | -1.41 ± 9
27 | CS/C(C)=N\OC(=O)N(C)SN(C)C(=O)O/N=C(\C)SC [Thiodicarb] (10 µM) | -6.62 ± 5
28 | Nc1ccc([N+](=O)[O-])cc1N [4-Nitro-1,2-phenylenediamine] (100 µM) | 7.46 ± 2
29 | O=[N+]([O-])c1c(Cl)c(Cl)c(Cl)c(Cl)c1Cl [Pentachloronitrobenzene] (100 µM) | 14.3 ± 4.8
30 | NNC(N)=S [Thiosemicarbazide] (10 µM) | -1.62 ± 1.6
31 | [OH-].c1cc[c]([Sn+]([c]2ccccc2)[c]2ccccc2)cc1 [Triphenyltin hydroxide] (10 µM) | 54.7 ± 30
32 | N#C/C=C/C#N [Fumaronitrile] (10 µM) | -10.2 ± 27
33 | c1ccc(-c2cccc(-c3ccccc3)c2)cc1 [1,1':3',1''-Terphenyl] (200 µM) | -8.04 ± 5.3
34 | O=C(O)c1ccc(=O)[nH]c1 [6-Hydroxynicotinic acid] (100 µM) | -3.56 ± 0.01
35 | NNCc1ccccc1 (100 µM) | -19.4 ± 21
36 | CCNc1nc(NC(C)(C)C)nc(SC)n1 [Terbutryn] (100 µM) | 1.12 ± 1.2
37 | CC(C)CC(C)Nc1ccc(Nc2ccccc2)cc1 (centres undefined) [N-(1,3-Dimethylbutyl)-N'-phenyl-p-phenylenediamine] (10 µM) | 6.74 ± 24
38 | COc1ccc(O)c(C(C)(C)C)c1 [2-tert-Butyl-4-methoxyphenol] (200 µM) | 0.6 ± 0.57
39 | O=C(CCl)c1ccccc1 [2-Chloroacetophenone] (100 µM) | 24.1 ± 11
